# Tau fibril FP: qHTS for Inhibitors of Tau Fibril Formation, Fluorescence Polarization | Microtubule-associated protein tau (Homo sapiens), P10636 | K18 P301L tau heparin fibrillization, Alexa594 FP, 6 h | Potency, µM (top dose mostly 57.7 µM), for inactives: at the top dose activity, negative = inhibition, hits mostly inhibitors | 280,000 tested, 0.39% active | AID 1468, 2008; further: nearly all actives have a fitted effect of over 55% in size
#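 Human tau K18 […] P301L fragment, 15 uM unlabeled plus 0.24 uM Alexa 594-labeled tau (final), with compound and 20 uM heparin in 100 mM sodium acetate pH 7; 6 hr at 37 C, then Alexa 594 FP read.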
# ALDH1A1 inh: qHTS Assay for Inhibitors of Aldehyde Dehydrogenase 1 (ALDH1A1); Potency, µM (series often up to 75.3 µM), without a hit: top-dose activity, negative = inhibition, usual class: inhibitors; 220,000 tested, 7.3% active; AID 1030, 2008; Purified ALDH1A1, NADH fluorescence, propionaldehyde substrate; Aldehyde dehydrogenase 1A1 (Homo sapiens), P00352; active means well fitted inhibition curve with a large enough effect, not every such curve was filed as active; inconclusive means small, poorly fitted or top-dose-only effect, or another doubt; inactive means no such curve, though single readings can be large or run the other way;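 further: plate controls were no enzyme wells and a reference inhibitor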
# Target sequence (P00352 whole entry, looked up): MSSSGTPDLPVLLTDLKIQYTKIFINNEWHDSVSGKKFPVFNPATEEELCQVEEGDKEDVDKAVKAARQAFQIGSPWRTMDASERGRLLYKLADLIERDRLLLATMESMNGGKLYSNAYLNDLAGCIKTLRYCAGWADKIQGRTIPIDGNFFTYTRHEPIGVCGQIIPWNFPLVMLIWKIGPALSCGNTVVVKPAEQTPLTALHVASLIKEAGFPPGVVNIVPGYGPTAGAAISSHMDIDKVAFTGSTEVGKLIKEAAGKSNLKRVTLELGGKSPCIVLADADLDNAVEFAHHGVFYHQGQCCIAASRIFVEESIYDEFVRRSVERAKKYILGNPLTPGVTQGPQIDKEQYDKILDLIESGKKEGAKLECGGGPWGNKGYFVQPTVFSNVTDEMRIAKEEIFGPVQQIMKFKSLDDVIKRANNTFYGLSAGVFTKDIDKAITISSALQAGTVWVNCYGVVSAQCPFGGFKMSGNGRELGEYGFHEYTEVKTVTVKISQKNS
# Tau fibril ThT: qHTS for Inhibitors of Tau Fibril Formation, Thioflavin T Binding | recombinant tau K18 P301L, heparin-induced fibrillization, ThT fluorescence | Potency, µM (highest dose often 57.4 µM), for the others: top-dose activity, negative = inhibition, usual class: inhibitors | 270,000 tested, 2.1% active | AID 1460, 2008; further: nearly all actives have a fitted effect of over 55% in size
#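 Heparin-induced (20 uM) aggregation of recombinant human K18 P301L tau, 15 uM unlabeled with 0.24 uM labeled, pH 7 acetate buffer, 6 hr at 37 C with compound. Fibrils quantified by 30 uM ThT fluorescence after 1 hr ambient incubation.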
# NPSR antagonist: qHTS Assay for Antagonists of the Neuropeptide S Receptor: cAMP Signal Transduction; Potency, µM (highest dose often 38.3 µM), for inactives: top-dose activity change, negative = inhibition, usual class: inhibitors; Q6W5P4; AID 1461, 2008; CHO-NPSR cells, cAMP TR-FRET, antagonist mode; 220,000 tested, 1% active; further: nearly all actives have a fitted effect of over 50% in size
# HPGD inh: qHTS Assay for Inhibitors of HPGD (15-Hydroxyprostaglandin Dehydrogenase). Potency, µM, inactives show at the highest dose activity change, negative = inhibition, actives largely listed as inhibitors. 15-hydroxyprostaglandin dehydrogenase [NAD(+)] (Homo sapiens), P15428. AID 894, 2007. 150,000 tested, 4.3% active. purified HPGD, NADH fluorescence kinetic, PGE2 substrate; active means well fitted inhibition curve with a large enough effect, not every such curve was filed as active; inconclusive means small, poorly fitted or top-dose-only effect, or another doubt; inactive means no such curve, though single readings can be large or run the other way
#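 20 nM HPGD preincubated 15 min at room temperature with compound in 50 mM Tris-HCl pH 8, 0.01% Tween 20. Started with 1 mM NAD+ and 30 uM prostaglandin E2; NADH fluorescence (360/450 nm) read 5 times over 30-s intervals, last minus first.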
# Tau fluor counter: Counterscreen qHTS for Inhibitors of Tau Fibril Formation, Fluorescence Polarization. AID 1463, 2008. Potency, µM (highest dose often 57.7 µM), for the others: at the highest dose activity change, negative = decrease. tau K18 P301L Alexa594 fluorescence, heparin fibrillization. 280,000 tested, 0.93% active; further: nearly all actives have a fitted effect of over 55% in size
#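 Human tau K18 P301L (15 uM unlabeled, 0.24 uM Alexa 594-labeled) in 100 mM sodium acetate pH 7 with 20 uM heparin, 6 hr at 37 C. ThT 30 uM added, 1 hr ambient; Alexa 594 FP and total fluorescence read at 555/632 nm.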
# * hit, by the source's call; ? = inconclusive; . = no result given; [ ] = remark or other dose. Shown are actives, neighbours in structure and some others; about 9.5% of the full set was active somewhere. Unless noted, the call rests on the fitted dose curve; in most records, active means well fitted curve in the direction sought with a large enough effect; inconclusive means small, poorly fitted or top-dose-only effect, or another doubt; inactive means no such curve, though single readings can be large; an effect the other way counts as inactive or inconclusive. Unless noted, on the % scale 0 is the no-effect control and ±100 the full control effect; potency means the concentration at half of the fitted maximal effect.
SMILES,Tau fibril FP,ALDH1A1 inh,Tau fibril ThT,NPSR antagonist,HPGD inh,Tau fluor counter
O=C(Nc1ccccc1)C1CCCCC1,-7%,8%,-2%,13%[46.1 µM],25µM*,-9%
CCc1ccccc1Nc1nc2ccccc2n2cnnc12,-1%,.,-7%,.,.,-18%
O=C(COc1ccc(Cl)cc1)Nc1nnc(S(=O)(=O)N2CCCCCC2)s1,10%,.,?,.,.,-20%
CS(=O)(=O)Nc1ccc(C(=O)NCCSCc2ccccc2)cc1,-6%,11µM*,3%,4%,.,4%
COc1ccc(C(O)CNc2ccc(C)cc2)cc1 (stereo unspecified),13%,20µM*,?,0%[46.1 µM],-11%,-16%
O=C(c1ccc(S(=O)(=O)Cc2ccccc2F)c([N+](=O)[O-])c1)N1CCCCCC1,11%,-15%,-14%,-4%,.,-16%
COc1ccc(NS(=O)(=O)c2ccc3[nH]c4c(c3c2)CCCC4)cc1OC,7%,.,?,.,.,16µM*[quencher]
CC1(C)CC(=O)C=C(Nc2ccccn2)C1,-8%,8.9µM*,10%,-5%[46.1 µM],-23%,7%
CCCCOc1ccc(C(=O)N/C(=C/c2cccc([N+](=O)[O-])c2)C(=O)O)cc1,1%,11µM*,-11%,22%,.,-2%
COc1ccc(CC(=O)OCC(=O)Nc2ccc(N3CCOCC3)cc2)cc1,3%,25µM*,?,-9%,.,-28%
Cc1[nH]c2ccccc2c1C(=O)CCl,1%,0.25µM*,-3%,?,.,8%
COc1ccc(OC)c(C2C(C#N)=C(N)Oc3cc(N)ccc32)c1 (stereo unspecified),1%,11µM*,-9%,8%[46.1 µM],-7%,-25%
O=C(Nc1cccc(-c2nc3ncccc3o2)c1)c1ccc(-c2cccc(Cl)c2Cl)o1,-15%,.,?,.,.,?
COc1cc(NC(=S)Nc2ncccc2C)cc(OC)c1OC,6%,18µM*,-8%,-18%,.,-5%
CCc1ccc(-c2ccc3nnc(SCC(=O)Nc4cccc(C(C)=O)c4)n3n2)cc1,?,.,0%,.,.,-11%
Cc1ccc(C(=O)c2cn(CC(=O)NC3CCCCC3)c3nc(C)ccc3c2=O)cc1,-17%,.,?,.,.,-13%
NNC(=O)CCC(=O)Nc1ccccc1,-1%,12%,-4%,11%,.,0%
O=S(=O)(c1ccccc1)N1CCC2(CCN(C(c3ccccc3)c3ccccc3)CC2)CC1,.,16%,.,.,1%,.
c1ccc(C(c2nnnn2C2CCCC2)N2CCN(c3nc4ccccc4s3)CC2)cc1 (stereo unspecified),0%,14µM*,-16%,-39%,-7%,-18%
Cc1cc(Nc2cccc(C(F)(F)F)c2)nc2ccc(NC(=O)c3cncc(Br)c3)cc12,-8%,.,?,.,.,5µM*[quencher]
Cc1nnc(SCC(=O)N2CCc3ccccc32)s1,-7%,28µM*,?,5%[46.1 µM],-10%,-13%
C/C(CCN1CCc2nc(-c3ccccc3)c(-c3ccccc3)cc2C1)=N\OC[C@@H](O)[C@@H]1O[C@@H]2OC(C)(C)O[C@@H]2[C@H]1O,-1%[11.6 µM],10%[13.5 µM],?,.,.,-5%[11.6 µM]
CCN(CC)c1nc2c(c(=O)n(C)c(=O)n2C)n1CC(=O)c1ccccc1,-3%,.,-5%,-6%,.,-9%
CCOC(=O)c1sc(N(Cc2ccccc2)C(=O)CSc2nnc(C3CC3)n2N)nc1C,1%,-9%,-1%,-15%[46.1 µM],20µM*,-9%
CCn1c(SCC(=O)NCc2ccco2)nnc1C(C)C,?,4µM*,?,-19%[46.1 µM],-22%,-5%

# From PubChem
